Granule exo inh – LAMP-1 surface exposure blockers, TALL-104 cells – cell-based, flow cytometry, MLPCN library, primary screen; TALL-104 LAMP-1 surface exposure; cells stimulated with thapsigargin and PMA; inhibition, % at 10 µM; 360,000 tested, 0.66% active;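 active = inhibition above about 55%, limit read from the data; inconclusive = no clear call, values can overlap the other calls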
PP1 counter – PP1-alpha phosphatase inhibitors, primary screen, counter-screen for PP5 inhibitor project, biochemical, fluorescence, OMFP substrate, single point; 320,000 tested, 0.9% active; AID 2235, 2010; purified PP1alpha; inhibition, % at 6.7 µM;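 active = inhibition above the mean inhibition of all tested compounds plus 3 SD, computed separately for each screening campaign, cut at about 15% in these data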
IDE cell inh – human IDE inhibitors in live cells, primary screen, fluorescence polarization, HEK cells, FAbetaB substrate. Insulin-degrading enzyme (Homo sapiens), P14735. FAbetaB cleavage. inhibition, % at 5.59 µM. 320,000 tested, 0.41% active. AID 434962, 2010;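 active = percent inhibition above the average of all tested compounds plus 3 SD, set per screening campaign, cut at about 16% in these data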;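 also: IDE supplied by intact live HEK cells; FP after avidin binding of uncleaved biotin substrate so inhibition keeps polarization high; 0% = DMSO wells and 100% = 60 µM reference IDE inhibitor Ii1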
Target sequence (P14735 whole entry, looked up): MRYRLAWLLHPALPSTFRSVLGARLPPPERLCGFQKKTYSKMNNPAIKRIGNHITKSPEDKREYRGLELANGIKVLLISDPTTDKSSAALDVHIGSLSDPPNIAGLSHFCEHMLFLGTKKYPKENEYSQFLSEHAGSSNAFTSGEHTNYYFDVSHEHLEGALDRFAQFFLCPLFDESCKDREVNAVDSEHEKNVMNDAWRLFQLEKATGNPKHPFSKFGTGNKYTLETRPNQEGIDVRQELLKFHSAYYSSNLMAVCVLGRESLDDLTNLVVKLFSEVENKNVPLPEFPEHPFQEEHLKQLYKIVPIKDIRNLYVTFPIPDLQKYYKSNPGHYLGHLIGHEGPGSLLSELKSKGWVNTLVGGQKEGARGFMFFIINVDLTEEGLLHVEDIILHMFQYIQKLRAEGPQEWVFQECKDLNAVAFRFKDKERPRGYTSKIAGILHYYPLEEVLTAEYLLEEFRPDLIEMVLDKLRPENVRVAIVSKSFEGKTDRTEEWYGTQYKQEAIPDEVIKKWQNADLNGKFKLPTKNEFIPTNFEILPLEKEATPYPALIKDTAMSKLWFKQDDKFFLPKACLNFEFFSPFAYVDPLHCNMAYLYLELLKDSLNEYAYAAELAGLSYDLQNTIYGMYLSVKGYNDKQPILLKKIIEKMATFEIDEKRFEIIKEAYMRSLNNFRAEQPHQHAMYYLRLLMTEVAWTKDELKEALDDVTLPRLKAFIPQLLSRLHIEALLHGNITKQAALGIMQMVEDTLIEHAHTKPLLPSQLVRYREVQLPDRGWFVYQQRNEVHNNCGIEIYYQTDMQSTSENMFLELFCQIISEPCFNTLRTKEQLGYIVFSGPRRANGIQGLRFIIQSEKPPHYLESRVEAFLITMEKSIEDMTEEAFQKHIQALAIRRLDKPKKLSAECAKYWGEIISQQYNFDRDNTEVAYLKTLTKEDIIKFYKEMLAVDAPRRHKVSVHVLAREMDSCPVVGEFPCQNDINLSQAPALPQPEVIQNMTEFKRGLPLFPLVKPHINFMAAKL
IDE act – human IDE activators in live cells, primary screen, fluorescence polarization, HEK cells, FAbeta-B substrate; Insulin-degrading enzyme (Homo sapiens), P14735; FAbeta-B cleavage; 0% vehicle, 100% cell-free pure enzyme wells; activation, % at 5.96 µM; 340,000 tested, 0.073% active; AID 493087, 2011;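 active = activation above the mean of all tested compounds plus 3 SD, set per screening campaign, cut at about 17% in these data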
PP5 inh – PP5 phosphatase inhibitors, primary screen, biochemical, fluorescence. Serine/threonine-protein phosphatase 5 (Homo sapiens), P53041. purified PP5c, OMFP substrate fluorescence. inhibition, % at 6.7 µM. 320,000 tested, 0.18% active;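 active = inhibition above the campaign's mean inhibition across all tested compounds plus 3 SD, cut at about 9.5% in these data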;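 also: 0% = DMSO only and 100% = 100 µM cantharidin control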
SKKanGAS inh – S. pyogenes SKKanGAS growth inhibitors in kanamycin, primary screen, streptokinase expression inhibitor project, SKKanGAS strain, BacTiter-Glo luminescence; 6 h; inhibition, % at 7.5 µM; 300,000 tested, 1.3% active; AID 1662, 2009;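 active = mean replicate score, as percent of positive control median, at least 50; inconclusive = mean below 50 but one replicate at or above 50; inactive = mean and every replicate below 50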;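 also: strain carries kanamycin resistance gene driven by streptokinase promoter and grows in 40 µg/ml kanamycin; loss of luminescence reflects streptokinase promoter inhibition or plain growth inhibition; 0% = median of DMSO wells and 100% = positive control at its reference dose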
* hit, by the source's call. Rows were chosen to be rich in hits. Some 2.8% of all compounds tested hit in one or more screens of this group.

Cn1ncc2c(Nc3ccc(Br)cc3)nc(Nc3ccc(Br)cc3)nc21 was read as Granule exo inh -6, PP1 counter 1, IDE cell inh 3, IDE act 4, PP5 inh 2 and SKKanGAS inh 106*.
O=S(=O)(c1ccccc1)N1CCN=C1SCc1c(F)cccc1Cl was read as Granule exo inh 1, PP1 counter 1, IDE cell inh 5, IDE act 3, PP5 inh 4 and SKKanGAS inh 64*.
COc1ccc(OC)c(C(=O)COC(=O)CN2C(=O)NC3(CCCCC3C)C2=O)c1 (centres undefined) was read as Granule exo inh -1, PP1 counter -6, IDE cell inh -2, IDE act 22* and PP5 inh -2.
O=C1CC2(CCCC2)Oc2ccccc21 was read as Granule exo inh 14, PP1 counter 4, IDE cell inh 7, IDE act 5, PP5 inh 2 and SKKanGAS inh -4.
For O=S(=O)(c1ccc(Cl)cc1)N1CCN=C1SCc1cccc(Cl)c1 the results were Granule exo inh 2, PP1 counter -2, IDE cell inh 1, IDE act 1, PP5 inh 2 and SKKanGAS inh -14.
`O=Cc1ccc(-c2cccc(C(=O)O)c2)o1` gave Granule exo inh -6, PP1 counter -3, IDE cell inh 4, IDE act 4, PP5 inh 3 and SKKanGAS inh -4.
`CC(C)c1c(C(=O)N/N=C/c2cccc(OCc3ccccc3)c2)nnn1-c1nonc1N` gave Granule exo inh 6, PP1 counter 4, IDE cell inh 0, IDE act 6, PP5 inh 3 and SKKanGAS inh 81*.
Screening O=C(c1sc2ccccc2c1Cl)N1CCN(CCc2ccccn2)CC1 returned Granule exo inh -2, PP1 counter -4, IDE cell inh -3, IDE act 5, PP5 inh -1 and SKKanGAS inh -7.
For O=C(CCc1ccccc1)NNC(=S)NC(=O)c1ccc(Cl)cc1 the results were PP1 counter 2, IDE cell inh 4, PP5 inh 4 and SKKanGAS inh 61*.
`O=C1/C(=C/c2ccccc2F)SC(=S)N1CC(=O)N1CCCCC1c1cccnc1` (centres undefined) gave Granule exo inh 7, PP1 counter 13, IDE cell inh -1, IDE act -5, PP5 inh 1 and SKKanGAS inh 2.
C#CCOCCOCCOCCNc1nc(N2CCN(C(=O)CCCCCCCCCCNC(=O)[C@@H](CCC(=O)O)n3cc(CCCCCN)nn3)CC2)nc(N2CCN(C(=O)CCCCCCCCCCNC(=O)[C@@H](CCC(=O)O)n3cc(CCCCCN)nn3)CC2)n1 was read as Granule exo inh -1, PP1 counter 5, IDE cell inh -1, IDE act 1 and PP5 inh 1.
`COc1ccccc1N=c1oc2cc(O)ccc2cc1C(N)=O` gave Granule exo inh -1, PP1 counter -2, IDE cell inh 12, IDE act 2, PP5 inh 2 and SKKanGAS inh 70*.
Screening Cc1cccc(/C=C/C(=O)c2cc(Br)ccc(=O)c2O)c1 returned Granule exo inh 5, PP1 counter 18*, IDE cell inh 1, IDE act 0, PP5 inh 1 and SKKanGAS inh 90*.
`CSc1ccc(/C=N/NC(=O)CNc2cccc3ccccc23)cc1` gave Granule exo inh 3, PP1 counter -1, IDE cell inh 4, IDE act 3, PP5 inh 4 and SKKanGAS inh 1.
For COc1ccc(CCNC(=O)CNS(=O)(=O)c2ccc(F)c(Cl)c2)cc1OC the results were Granule exo inh -2, PP1 counter 6, IDE cell inh 0, IDE act 5, PP5 inh -5 and SKKanGAS inh -6.
`O=C(NNC(=O)c1cc(-c2ccc(Cl)cc2)nc2ccccc12)c1csc(N2CCOCC2)n1` gave Granule exo inh -3, PP1 counter 2, IDE cell inh 3, IDE act 4, PP5 inh -1 and SKKanGAS inh 60*.
Screening C[C@@H]1CN([C@H](C)CO)S(=O)(=O)c2ccc(Br)cc2O[C@H]1CN(C)C(=O)Nc1ccccc1 returned Granule exo inh 0.
Screening c1cncc(N=c2scc(-c3cccc4ccccc34)n2CCCn2ccnc2)c1 returned Granule exo inh 3, PP1 counter 16*, IDE cell inh 7, IDE act 0, PP5 inh 2 and SKKanGAS inh 5.
For CN(C)c1ccc([C@@H]2[C@@H]([N+](=O)[O-])[C@H]3C=Cc4ccccc4N3[C@H]2C(=O)c2ccc(Cl)cc2)cc1 the results were Granule exo inh -3, PP1 counter 16*, IDE cell inh 7, IDE act -15 and PP5 inh 1.
For C=CCNC(=S)Nc1cc(S(=O)(=O)N2CCOCC2)ccc1-n1cncn1 the results were Granule exo inh 9, PP1 counter 1, IDE cell inh 0, IDE act 1, PP5 inh -1 and SKKanGAS inh 7.
For COc1ccc(C2=NN(C(=O)CN3CCCC3)C(c3ccc(OC)cc3)C2)cc1 (centres undefined) the results were Granule exo inh 0, PP1 counter 0, IDE cell inh 1, PP5 inh -1 and SKKanGAS inh 5.
Screening CC1(c2nnc(Cc3ccccc3)o2)CC(c2c(Cl)cccc2Cl)=NO1 (centres undefined) returned Granule exo inh -4, PP1 counter 6, IDE cell inh 6, IDE act 39*, PP5 inh 3 and SKKanGAS inh -2.
For Cc1ccc2[nH]c(O)c(N=NC(=O)c3ccc(NS(=O)(=O)c4cccs4)cc3)c2c1 the results were Granule exo inh -2, PP1 counter 6, IDE cell inh -1, IDE act 1, PP5 inh 1 and SKKanGAS inh 76*.
O=C(O)c1ccccc1Nc1ccc([N+](=O)[O-])c2nonc12 was read as Granule exo inh 5, PP1 counter 1, IDE cell inh -14, IDE act 22*, PP5 inh 2 and SKKanGAS inh 9.
For OCCC1CN(CCCn2cccn2)CCN1C1CCCCC1 (centres undefined) the results were Granule exo inh -1, IDE act 3 and SKKanGAS inh 5.
O=c1[nH]c(CSc2nc3ccccc3o2)nc2c1cnn2-c1ccccc1 was read as Granule exo inh 3, PP1 counter 16*, IDE cell inh 3, IDE act -1, PP5 inh 1 and SKKanGAS inh 2.
`Cc1ccc(NC(=O)CN(C)Cc2nc3c(Br)cc(Br)cc3c(=O)[nH]2)cc1` gave Granule exo inh 2, PP1 counter 3, IDE cell inh 2, IDE act 4, PP5 inh 1 and SKKanGAS inh 60*.
